7 sequences from PMC7862700, “An all-to-all approach to the identification of sequence-specific readers for epigenetic DNA modifications on cytosine” can be followed below.

Common to all, as to assay: DAPPL (digital affinity profiling via proximity ligation, sequencing); 10 mM Tris-HCl pH 7.5, 50 mM NaCl, 1 mM DTT, 4% glycerol, room temperature, 30 min; GST-TFs on glutathione beads, 16-mer random dsDNA library, 0.1% formaldehyde crosslink after washing; high values mean tight binding
Common to all, as to conditions: protein: recombinant; tags: N-terminal GST; dsDNA, one strand shown

One assay concerns the target T1, ERF (Homo sapiens, UniProt P50548 1-548).
T1 sequence: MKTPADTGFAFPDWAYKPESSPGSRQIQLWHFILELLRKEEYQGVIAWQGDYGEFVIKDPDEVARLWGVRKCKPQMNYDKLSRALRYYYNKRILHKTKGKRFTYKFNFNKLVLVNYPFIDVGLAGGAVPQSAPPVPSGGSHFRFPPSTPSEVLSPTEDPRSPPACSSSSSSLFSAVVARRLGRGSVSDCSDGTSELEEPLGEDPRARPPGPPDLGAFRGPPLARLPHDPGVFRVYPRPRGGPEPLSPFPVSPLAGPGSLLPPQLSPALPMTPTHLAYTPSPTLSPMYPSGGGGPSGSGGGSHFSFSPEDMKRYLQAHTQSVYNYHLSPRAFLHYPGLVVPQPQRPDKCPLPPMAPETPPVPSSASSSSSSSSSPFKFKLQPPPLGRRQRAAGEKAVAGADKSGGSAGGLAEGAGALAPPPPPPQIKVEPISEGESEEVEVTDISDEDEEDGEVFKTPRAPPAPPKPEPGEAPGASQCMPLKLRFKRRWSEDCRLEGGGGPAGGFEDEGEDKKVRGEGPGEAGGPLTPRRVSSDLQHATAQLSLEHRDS
In a few lines:
(§1)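 The binding signal reported is, for every hexamer, its read frequency for a factor over its read frequency for the tag-only sample. Reads came from pools of yeast-expressed, GST-fused human transcription factors on glutathione beads, barcoded with DNA and mixed with that sample, which were incubated with 200 nmole of a random double-stranded 16-mer DNA library in Tris/NaCl/DTT/glycerol buffer at room temperature for 30 min. After washing, the pools were crosslinked with 0.1% formaldehyde, proximity-ligated with BsaI/T4 ligase for 1 h at 37 °C, PCR-amplified and sequenced on an Illumina NextSeq500.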

A further assay has as its target T2, ETV3L (Homo sapiens, UniProt Q6ZN32 1-361).
T2 sequence: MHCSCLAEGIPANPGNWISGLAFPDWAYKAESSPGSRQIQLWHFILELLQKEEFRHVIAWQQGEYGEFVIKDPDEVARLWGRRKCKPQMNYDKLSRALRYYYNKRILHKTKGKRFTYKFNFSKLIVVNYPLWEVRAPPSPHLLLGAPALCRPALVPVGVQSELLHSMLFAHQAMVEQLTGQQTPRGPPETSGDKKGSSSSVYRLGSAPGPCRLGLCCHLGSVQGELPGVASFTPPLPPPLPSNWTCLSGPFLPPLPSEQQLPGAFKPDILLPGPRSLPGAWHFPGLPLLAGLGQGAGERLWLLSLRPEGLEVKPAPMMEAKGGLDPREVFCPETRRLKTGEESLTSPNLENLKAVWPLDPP
Summed up:
as §1

Another assay deals with T3, ETS2 (Homo sapiens, UniProt P15036 1-469).
T3 sequence: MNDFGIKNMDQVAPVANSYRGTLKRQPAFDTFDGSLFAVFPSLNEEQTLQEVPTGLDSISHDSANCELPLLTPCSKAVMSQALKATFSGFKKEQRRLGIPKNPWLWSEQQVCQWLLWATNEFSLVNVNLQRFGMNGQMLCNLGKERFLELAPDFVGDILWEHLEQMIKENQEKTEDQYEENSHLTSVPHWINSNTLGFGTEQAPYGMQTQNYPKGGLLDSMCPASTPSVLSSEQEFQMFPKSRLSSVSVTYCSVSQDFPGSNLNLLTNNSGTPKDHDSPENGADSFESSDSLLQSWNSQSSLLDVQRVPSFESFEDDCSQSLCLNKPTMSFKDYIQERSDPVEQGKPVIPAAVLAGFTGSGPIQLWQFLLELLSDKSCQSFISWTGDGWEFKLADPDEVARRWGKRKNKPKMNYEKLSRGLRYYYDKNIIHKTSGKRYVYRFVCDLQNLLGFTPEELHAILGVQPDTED
Summed up:
as §1

The next assay has as its target T4, SPDEF (Homo sapiens, UniProt O95238 1-335).
T4 sequence: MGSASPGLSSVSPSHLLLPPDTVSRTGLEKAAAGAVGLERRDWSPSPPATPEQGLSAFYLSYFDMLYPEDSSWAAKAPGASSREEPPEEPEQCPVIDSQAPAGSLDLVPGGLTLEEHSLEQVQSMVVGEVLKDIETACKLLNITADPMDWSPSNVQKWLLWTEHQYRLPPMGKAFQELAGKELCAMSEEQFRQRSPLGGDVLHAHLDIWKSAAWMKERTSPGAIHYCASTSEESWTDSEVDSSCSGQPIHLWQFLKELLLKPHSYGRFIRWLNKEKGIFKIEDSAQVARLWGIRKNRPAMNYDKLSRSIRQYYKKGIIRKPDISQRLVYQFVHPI
In a few lines: as §1

For a further assay, the target named is T5, ETV7 (Homo sapiens, UniProt Q9Y603 1-341).
T5 sequence: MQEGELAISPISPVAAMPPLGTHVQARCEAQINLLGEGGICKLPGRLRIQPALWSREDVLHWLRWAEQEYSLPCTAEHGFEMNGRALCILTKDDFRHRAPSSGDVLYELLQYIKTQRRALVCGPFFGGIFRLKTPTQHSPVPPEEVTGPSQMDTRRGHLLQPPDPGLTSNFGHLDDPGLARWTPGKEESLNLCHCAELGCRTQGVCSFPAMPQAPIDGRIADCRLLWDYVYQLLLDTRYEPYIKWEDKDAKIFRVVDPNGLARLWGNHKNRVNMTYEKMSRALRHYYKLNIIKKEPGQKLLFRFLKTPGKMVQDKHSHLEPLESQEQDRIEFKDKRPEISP
Summed up: as §1

The target in a further assay is T6, ELF5 (Homo sapiens, UniProt Q9UKW6-2 1-255).
T6 sequence: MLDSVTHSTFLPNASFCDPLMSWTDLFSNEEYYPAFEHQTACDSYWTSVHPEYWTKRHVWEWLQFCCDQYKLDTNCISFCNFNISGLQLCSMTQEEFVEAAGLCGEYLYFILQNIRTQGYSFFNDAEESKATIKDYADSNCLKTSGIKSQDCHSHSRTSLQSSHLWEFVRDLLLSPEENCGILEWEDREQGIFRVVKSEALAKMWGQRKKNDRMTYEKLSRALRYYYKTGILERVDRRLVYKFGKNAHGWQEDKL
Summed up: as §1

For a further assay, the target named is T7, ETV3 (Homo sapiens, UniProt P41162-2 1-143).
T7 sequence: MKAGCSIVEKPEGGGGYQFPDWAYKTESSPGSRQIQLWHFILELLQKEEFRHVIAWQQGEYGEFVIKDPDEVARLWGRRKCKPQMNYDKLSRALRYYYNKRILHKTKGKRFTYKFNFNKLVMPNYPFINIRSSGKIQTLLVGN
In a few lines:
as §1

The next assay has as its target ETV6 (Homo sapiens, UniProt P41212 1-452). Summed up: as §1

Sequence of ETV6 (P41212 whole entry): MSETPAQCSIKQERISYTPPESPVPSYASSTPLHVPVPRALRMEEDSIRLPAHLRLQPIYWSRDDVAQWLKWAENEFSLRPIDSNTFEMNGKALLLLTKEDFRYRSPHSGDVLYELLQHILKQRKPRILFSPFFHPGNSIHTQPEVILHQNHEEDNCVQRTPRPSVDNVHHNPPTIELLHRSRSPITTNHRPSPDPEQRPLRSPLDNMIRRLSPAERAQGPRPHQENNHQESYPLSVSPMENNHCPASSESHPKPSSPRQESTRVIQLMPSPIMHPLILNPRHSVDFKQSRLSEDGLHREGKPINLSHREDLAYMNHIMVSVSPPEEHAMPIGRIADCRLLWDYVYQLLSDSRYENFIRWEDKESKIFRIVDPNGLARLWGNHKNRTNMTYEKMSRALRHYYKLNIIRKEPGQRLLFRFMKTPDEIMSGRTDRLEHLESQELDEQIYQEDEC

On to TTTTCG, for which the binding signal with ERF is 1.25 fold enrichment (6-mer frequency, TF over GST control); in the assay with ETV3L, 1.41 fold enrichment (6-mer frequency, TF over GST control); with ETS2, 1.26 fold enrichment (6-mer frequency, TF over GST control); in the assay with SPDEF, 1.16 fold enrichment (6-mer frequency, TF over GST control); with ETV7, 1.2 fold enrichment (6-mer frequency, TF over GST control); in the assay with ELF5, 1.3 fold enrichment (6-mer frequency, TF over GST control). Also, the binding signal was 1.25 fold enrichment (6-mer frequency, TF over GST control) in the assay with ETV3 and 1.09 fold enrichment (6-mer frequency, TF over GST control) in the assay with ETV6.
Take GATTCT: the binding signal in the assay with ERF was 1.13 fold enrichment (6-mer frequency, TF over GST control); with ETV3L it was 1.17 fold enrichment (6-mer frequency, TF over GST control); with ETS2 it was 1.23 fold enrichment (6-mer frequency, TF over GST control); with SPDEF, 1.09 fold enrichment (6-mer frequency, TF over GST control); with ETV7 it was 1.23 fold enrichment (6-mer frequency, TF over GST control); with ELF5, 1.11 fold enrichment (6-mer frequency, TF over GST control). In addition, the binding signal with ETV3 was 1.28 fold enrichment (6-mer frequency, TF over GST control); with ETV6, 1.19 fold enrichment (6-mer frequency, TF over GST control).
As to TAAAAA, the binding signal is 1.37 fold enrichment (6-mer frequency, TF over GST control) with ERF; 1.37 fold enrichment (6-mer frequency, TF over GST control) with ETV3L; 1.33 fold enrichment (6-mer frequency, TF over GST control) in the assay with ETS2; 1.32 fold enrichment (6-mer frequency, TF over GST control) with SPDEF; 1.31 fold enrichment (6-mer frequency, TF over GST control) with ETV7; 1.29 fold enrichment (6-mer frequency, TF over GST control) in the assay with ELF5. For the same sequence, the binding signal in the assay with ETV3 is 1.25 fold enrichment (6-mer frequency, TF over GST control); in the assay with ETV6, 1.26 fold enrichment (6-mer frequency, TF over GST control).
In the case of ATGGTT, the binding signal with ERF is 1.27 fold enrichment (6-mer frequency, TF over GST control); with ETV3L, 1.36 fold enrichment (6-mer frequency, TF over GST control); with ETS2 it was 1.36 fold enrichment (6-mer frequency, TF over GST control); in the assay with SPDEF it was 1.18 fold enrichment (6-mer frequency, TF over GST control); in the assay with ETV7 it was 1.27 fold enrichment (6-mer frequency, TF over GST control); with ELF5, 1.27 fold enrichment (6-mer frequency, TF over GST control). Further, the binding signal is 1.34 fold enrichment (6-mer frequency, TF over GST control) with ETV3 and 1.3 fold enrichment (6-mer frequency, TF over GST control) with ETV6.
With TTAATT, the binding signal was 1.39 fold enrichment (6-mer frequency, TF over GST control) in the assay with ERF; 1.39 fold enrichment (6-mer frequency, TF over GST control) with ETV3L; 1.5 fold enrichment (6-mer frequency, TF over GST control) with ETS2; 1.3 fold enrichment (6-mer frequency, TF over GST control) with SPDEF; 1.55 fold enrichment (6-mer frequency, TF over GST control) with ETV7; 1.43 fold enrichment (6-mer frequency, TF over GST control) with ELF5. The binding signal with ETV3 is 1.44 fold enrichment (6-mer frequency, TF over GST control); in the assay with ETV6, 1.4 fold enrichment (6-mer frequency, TF over GST control).
Take TAGTAT: the binding signal in the assay with ERF is 1.29 fold enrichment (6-mer frequency, TF over GST control); with ETV3L it was 1.23 fold enrichment (6-mer frequency, TF over GST control); in the assay with ETS2, 1.27 fold enrichment (6-mer frequency, TF over GST control); with SPDEF it was 1.15 fold enrichment (6-mer frequency, TF over GST control); with ETV7, 1.44 fold enrichment (6-mer frequency, TF over GST control); with ELF5, 1.25 fold enrichment (6-mer frequency, TF over GST control). The binding signal with ETV3 was 1.26 fold enrichment (6-mer frequency, TF over GST control); with ETV6, 1.29 fold enrichment (6-mer frequency, TF over GST control).
Take TTTTCT: the binding signal with ERF is 1.36 fold enrichment (6-mer frequency, TF over GST control); with ETV3L, 1.35 fold enrichment (6-mer frequency, TF over GST control); in the assay with ETS2, 1.32 fold enrichment (6-mer frequency, TF over GST control); with SPDEF, 1.28 fold enrichment (6-mer frequency, TF over GST control); with ETV7, 1.42 fold enrichment (6-mer frequency, TF over GST control); with ELF5, 1.26 fold enrichment (6-mer frequency, TF over GST control). For the same sequence, the binding signal was 1.54 fold enrichment (6-mer frequency, TF over GST control) with ETV3 and 1.32 fold enrichment (6-mer frequency, TF over GST control) with ETV6.
